# Sampled rows, rich in hits. Any-hit rate of the full collection: about 19%.
# HepG2 viability = qHTS for Inhibitors of TGF-b: Cytotox Counterscreen; Potency, µM (titrated, usually from 46.1 µM), usual class: cytotoxic; HepG2 CAGA-GFP viability, ATP luminescence, 18 h; 0.76% of 410,000 active
#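 CellTiter-Glo luminescence gave cytotoxicity after 18 hours at 37 degrees C. The cells were HepG2 CAGA-GFP in 1% FBS DMEM, stimulated with 500 pg/mL TGF-beta after compound addition. %Activity was normalised to no-cell wells (complete cell-killing) and DMSO (no toxicity), and curves were fitted and classified.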
# TDP1 cell CPT = qHTS for Inhibitors of human tyrosyl-DNA phosphodiesterase 1 (TDP1): qHTS in cells in presence of CPT. chicken DT40 Tdp1-/-;hTDP1 cells + 20 nM CPT, ATP luminescence, 48 h. Potency, µM (titrated, usually from 46.2 µM), usual class: inhibitors. 12% of 420,000 active; also: nearly all actives have a fitted effect of over 55% in size
#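 Cell growth measured by CellTiter-Glo luminescence after a minimum 48 h, 37 C compound exposure with 20 nM CPT in Tdp1-knockout DT40 cells stably expressing hTDP1, seeded 400/well; qHTS titration format.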
# TGFb SMAD3 inh = qHTS for Inhibitors of TGF-b | 1.2% of 410,000 active | HepG2 CAGA-GFP TGF-b/SMAD3 reporter, GFP fluorescence, 18 h; TGF-beta stimulated, 500 pg/mL final | Potency, µM (series often up to 46.1 µM), hits mostly inhibitors; also: nearly all actives have a fitted effect of over 65% in size
#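 First, reporter cells (HEPG2 CAGA-GFP) rested 2 h at 37 degrees C. Next, compounds were pinned in and TGF-beta added to 500 pg/mL final. After 18 h, GFP was imaged per cell and summed per well.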
# DT40 TDP1 no CPT = qHTS for Inhibitors of human tyrosyl-DNA phosphodiesterase 1 (TDP1): qHTS in cells in absence of CPT | DT40 Tdp1-/- hTDP1 cells, no CPT, ATP luminescence, 48 h | Potency, µM (titrated, usually from 46.2 µM), actives largely listed as inhibitors | 15% of 420,000 active | AID 686978, 2013; also: nearly all actives have a fitted effect of over 55% in size
#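 Stably hTDP1-transfected Tdp1-null chicken DT40 cells were treated with library compounds minus camptothecin and grown for at least 48 hr at 37 °C, after which cellular ATP was quantified by luminescence.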
# TDP1 block = qHTS Assay for Inhibitors of Tyrosyl-DNA Phosphodiesterase (TDP1). Tyrosyl-DNA phosphodiesterase 1 (Homo sapiens), Q9NUW8. recombinant TDP1, AlphaScreen DNA substrate cleavage. Potency, µM (series often up to 130 µM), most hits filed as inhibitors. 0.28% of 350,000 active. AID 485290, 2010; also: nearly all actives have a fitted effect of over 40% in size
# Target sequence (Q9NUW8 whole entry, looked up): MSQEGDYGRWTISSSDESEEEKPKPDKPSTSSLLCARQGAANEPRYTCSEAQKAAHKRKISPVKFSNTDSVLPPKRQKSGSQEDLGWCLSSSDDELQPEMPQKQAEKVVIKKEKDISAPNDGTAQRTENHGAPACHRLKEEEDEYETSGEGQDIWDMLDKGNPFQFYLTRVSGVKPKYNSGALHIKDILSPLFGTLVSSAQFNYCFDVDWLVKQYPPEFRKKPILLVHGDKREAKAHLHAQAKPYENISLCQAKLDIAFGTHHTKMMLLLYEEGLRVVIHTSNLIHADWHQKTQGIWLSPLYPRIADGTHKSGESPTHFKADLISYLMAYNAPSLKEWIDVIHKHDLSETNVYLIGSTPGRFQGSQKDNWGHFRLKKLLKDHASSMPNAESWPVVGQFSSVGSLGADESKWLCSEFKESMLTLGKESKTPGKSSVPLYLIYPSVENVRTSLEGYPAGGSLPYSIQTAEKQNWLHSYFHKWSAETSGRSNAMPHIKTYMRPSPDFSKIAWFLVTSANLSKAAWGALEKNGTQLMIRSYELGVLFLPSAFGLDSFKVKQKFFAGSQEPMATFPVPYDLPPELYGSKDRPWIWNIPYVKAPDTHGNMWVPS
#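 E. coli-derived human Tdp1, 1 nM final. Cpd preinc 15 min RT; substrate 15 nM final, 5 min RT; AS bead mix 10 ug/ml final, 10 min RT. Signal loss = tyrosine-FITC cleavage. No-enzyme wells = max signal.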
# IL1B secr inh = qHTS for Inhibitors of Inflammasome Signaling: IL-1-beta AlphaLISA Primary Screen; THP-1 LPS/ATP IL-1B secretion, AlphaLISA, 16 h; active compounds read low; activity change, % at 57.5 µM; 4.7% of 360,000 active; AID 743279, 2014; in the data active = activity change below about -50%; inconclusive = mostly about -30% to -49%
#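 THP-1 cells pretreated 1 hr with compounds (up to 57.5 uM final), then stimulated with LPS (250 ng/mL final) plus ATP (1.25 mM final); secreted IL-1B measured by AlphaLISA after 16 hr, decreased signal indicating inhibition.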
# A number is an active result; i = inactive; ? = inconclusive; nt = not tested or not shown; [ ] = remark or other dose. Unless noted, calls follow the shape of the dose curve; as a rule, active = well fitted curve in the direction sought with a large enough effect; inconclusive = small, poorly fitted or top-dose-only effect, or another doubt; inactive = no such curve, though single readings can be large; an effect the other way counts as inactive or inconclusive.
SMILES,HepG2 viability,TDP1 cell CPT,TGFb SMAD3 inh,DT40 TDP1 no CPT,TDP1 block,IL1B secr inh
CC1CCC(C(=O)O)NC1c1cccc(N2CCOCC2)c1 (configuration not stated),nt,nt,nt,nt,i[21 µM],nt
O=C(c1cccc(S(=O)(=O)N2CCOCC2)c1)N(CCc1ccccc1)Cc1ccccc1,i,?,i,?,i,i
CCCc1nnc(NC(=O)CCC(=O)N2CCC(Cc3ccccc3)CC2)s1,i,25.9µM,i,20.6µM,i,i
NC(=O)C1CCN(c2nc(-c3ccccc3)nc3c2oc2ccccc23)CC1,i,?,i,?,i,-71
CCOC(=O)c1ccc(NC(=O)c2oc3ccc4c(c3c2C)C(=O)CC(C)(CC)O4)cc1 (configuration not stated),i,?,i,20.6µM,i,nt
COc1ccccc1NC(=O)COC(=O)c1ccc(N2CCCC2=O)cc1,i,i,i,i,i,i
CCOC(=O)c1c(NC(=O)C(C)N2CCN(C(=O)c3ccco3)CC2)sc2c1CCCC2 (configuration not stated),i,15µM,?,16µM,i,-57
O=C(OCc1ccc([N+](=O)[O-])cc1)c1cc(S(=O)(=O)N2CCCCC2)ccc1N1CCOCC1,i,15µM,i,7.3µM,nt,i
CC(=O)c1cccc(NC(=O)Cn2cnc(S(=O)(=O)N3CCCC3)c2)c1,i,i,i,i,i,i
CC(Sc1nnc(-c2ccccc2)c(-c2ccccc2)n1)C(=O)NCC1CCCO1 (configuration not stated),i,?,i,23µM,i,i
O=C(NCc1ccccn1)c1cc(-c2ccc(Br)cc2)nc2ccccc12,i,?,i,13µM,i,i
Cc1ccc(NC(=S)NC(=O)Cc2ccccc2)c(O)c1,i,?,i,i,nt,i
CCOc1ccc(NC(=O)COC(=O)C2COc3ccccc3O2)cc1 (configuration not stated),i,i,i,i,nt,i
O=C(CN1Cc2ccccc2OC(c2ccsc2)C1)N1CCC(c2nc3ccccc3[nH]2)CC1 (configuration not stated),nt,i[9.04 µM],nt,?,nt,nt
CC1CCCCN1S(=O)(=O)c1ccc(NC(=O)c2ccco2)cc1 (configuration not stated),i,i,i,?,i,i
Cc1cccc(CN2CC34C=CC(CC3S2(=O)=O)O4)c1 (configuration not stated),i,nt,i,nt,i,nt
O=C(COC(=O)CCc1ccc(S(=O)(=O)N2CCOCC2)cc1)NCc1ccc(Cl)cc1,i,i,i,i,i,i
O=C(NNc1nc2ccccc2nc1C(F)(F)F)c1ccccc1,i,?,i,?,i,i
Cn1nc(CC(=O)Nc2ncc(Br)s2)c2ccccc2c1=O,i,10µM,i,?,i,i
COC(=O)c1ccc(Cl)cc1NC(=O)N(Cc1ccc(C)o1)C1CCN(C(C)=O)CC1,i,?,i,15µM,i,nt
Cc1ccc(NC(=O)C[n+]2ccccc2)cc1C,i,i,i,?,nt,i
CC(C)(c1ccccc1)c1ccc(OCC(O)CN2CCCC2)cc1 (configuration not stated),i,?,i,?,nt,-67
O=C(COC(=O)c1cc(-c2cccs2)nc2ccccc12)NCc1ccco1,i,?,i,?,i,i
O=C(NC(c1ccc2c(c1)OCO2)c1ccccn1)C1CCN(CCOc2ccc(Cl)cc2Cl)CC1 (configuration not stated),i,?,?,?,nt,?
COc1cccc(-c2cc(C(=O)NCCc3ccc(OC)c(OC)c3)no2)c1,i,i,i,i,i,nt
SMILES,HepG2 viability,TDP1 cell CPT,TGFb SMAD3 inh,DT40 TDP1 no CPT,TDP1 block,IL1B secr inh
C=C(C)[C@@H]1CC[C@]2(C(=O)O)CC[C@]3(C)[C@H](CCC4[C@@]5(C)CC[C@H](O)C(C)(C)[C@@H]5CC[C@]43C)[C@@H]12 (some centres not stated),nt,nt,nt,nt,i,nt
COc1ccc(C)cc1S(=O)(=O)N1CCCC(N2CCN(c3ccccc3)CC2)C1 (configuration not stated),i,?,i,21µM,nt,i
CC(=O)NCCc1nc2ccccc2n1CCOc1ccccc1,i,i,i,i,i,i
CCOc1ccc(N2CC(c3nc4ccccc4n3Cc3cccc(C)c3)CC2=O)cc1 (configuration not stated),i,?,?,?,i,nt
O=C(Nc1ccccc1)c1ccc(S(=O)(=O)NCC2CCCO2)cc1 (configuration not stated),i,i,i,i,i,i
CCOc1ccccc1NC(=O)c1cccc2ccccc12,i,?,i,?,nt,i
O=C(c1cc(-c2ccc(F)cc2)no1)N1CCN(Cc2ccc3c(c2)OCO3)CC1,i,?,i,16µM,nt,i
CCOc1ccc(CCNC(=O)c2ccc3c(c2)N(Cc2cccc(Cl)c2)C(=O)c2ccccc2S3(=O)=O)cc1OCC,i,?,?,?,i,nt
COCCN(C(=O)COC(=O)CSc1ccccc1)c1c(N)n(Cc2ccccc2)c(=O)[nH]c1=O,i,?,i,i,i,i
CC(=O)c1ccc(N2CCN(C(=O)COc3ccccc3F)CC2)c(F)c1,i,?,i,23.1µM,i,i
CCOC(=O)c1c(C)n(C)c2cc(OCCN(CC)CC)ccc12,i,i,i,i,i,-55
CCOC(=O)c1[nH]c2ccccc2c1NC(=O)C(C)(C)C,i,i,i,i,i,i
CCOC(=O)c1sc(NC(=O)c2c(-c3ccccc3)c(-c3ccccc3)nn(C)c2=O)nc1C,i,?,i,16µM,i,nt
Cn1nccc1C(=O)NC1CCCc2c1cnn2-c1ccc(C(C)(C)C)cc1 (configuration not stated),i,2.9µM,i,2.9µM,i,i
COC(=O)C/C=C\[C@@H](C)[C@@H](/C=N\O[C@@H](C)CN1CCCc2nc(C)c(C)cc21)NS(=O)(=O)c1ccc(C)cc1,nt,nt,nt,nt,i[21 µM],nt
Nn1c(-c2ccc(F)cc2)nc2ccccc2c1=O,i,i,i,i,nt,?
Cc1ccc(-c2cc(C(=O)N3CCN(c4ccc(F)cc4)CC3)c3ccccc3n2)o1,i,?,i,29µM,i,i
C[C@H]1C[C@@H]2[C@@H]([C@@H](O)C[C@@]3(C)[C@H]2CC[C@]3(O)C(=O)CO)[C@@]2(C)C=CC(=O)C=C12,nt,nt,nt,nt,i,nt
COc1cc(CNc2nc3c(C)cc(C)cc3s2)ccc1O,i,?,i,21µM,nt,i
O=C(CN1CCC(NC(=O)Nc2ccc(F)cc2)CC1)Nc1ccccc1[N+](=O)[O-],i,?,i,20.6µM,nt,i
O=c1cc(-c2cc(O)c(O)c(O)c2)oc2cc(O)cc(O)c12,nt,?,nt,?,i,nt
Cc1c(C(=O)Nc2ccc(F)c(F)c2)oc2ccc(S(=O)(=O)N3CCC4(CC3)OCCO4)cc12,i,13µM,i,11.6µM,i,nt

# Screening results as filed in PubChem.
